In the supplement of paper PMC6555819:

Assays:
Assay in all cases: PBM binding z-score (relative to random genomic background probes); higher = stronger binding; sequences stand for … in GC…GCGATTGACAGCGTAGAATGAAGG
[1] = system: FXR:RXRa (NR concentration 270 nM, RXRa partner concentration 90 nM)
How it was run: (§1)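 For binding z-scores, the reference was random background probes on custom Agilent 4×180K protein-binding microarrays. These arrays were incubated 1 h with ligand-free nuclear receptor dimers in PBS pH 7.4, 2% milk, 0.02% Triton X-100, 1 mM DTT, 0.2 mg/mL BSA and 0.4 mg/ml salmon testes DNA. Fluorescence was scanned after antibody detection of each partner (one per run) and regression-normalized.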

[2] = system: LXRa:RXRa (NR concentration 270 nM, RXRa partner concentration 90 nM)
How it was run: as §1

[3] = system: LXRa homodimer (NR concentration 270 nM)
How it was run: as §1

[4] = system: LXRb:RXRa (NR concentration 270 nM, RXRa partner concentration 90 nM)
How it was run: as §1

[5] = system: LXRb homodimer (NR concentration 270 nM)
How it was run: as §1

[6] = system: PPARa:RXRa (NR concentration 270 nM, RXRa partner concentration 90 nM)
How it was run: as §1

[7] = system: PPARg:RXRa (NR concentration 180 nM, RXRa partner concentration 90 nM)
How it was run: as §1

[8] = system: PPARg:RXRa 270nM:90nM, anti-RXR (NR concentration 270 nM, RXRa partner concentration 90 nM)
How it was run: as §1

[9] = system: PPARg:RXRa 30nM:10nM, anti-RXR (NR concentration 30 nM, RXRa partner concentration 10 nM)
How it was run: as §1

[10] = system: PPARg:RXRa 90nM:30nM, anti-RXR (NR concentration 90 nM, RXRa partner concentration 30 nM)
How it was run: as §1

Sequence	PBM binding z-score [1]	PBM binding z-score [2]	PBM binding z-score [3]	PBM binding z-score [4]	PBM binding z-score [5]	PBM binding z-score [6]	PBM binding z-score [7]	PBM binding z-score [8]	PBM binding z-score [9]	PBM binding z-score [10]
AGTCAAAGTTCAGGACGAGGTACCGTAAAGCACG	3.73	3.6	1.07	1.66	0.243	3.21	4.19	4.86	1.63	3.51
CGAACTAGGTCACCAGGTCAGTGAAGAGGTTGGA	4.69	3.38	0.525	2.7	-0.48	5.78	9.48	7.31	5.4	7.06
CGTCAAAGTTCAACTAAGTTAACGTAAAGCACGC	7.25	5.95	4.61	4.33	2.56	4.99	5.09	5.05	2.33	4
CCTAGTTGGTCAAGGTCACACATGCTATAGGTAC	3.87	3.69	2.25	3.88	0.901	4.01	3.24	3.69	1.38	2.96
CGTCCAAGGTCATAGGAGGTCATTGAAGACAGAT	7.83	7.82	7.86	6.99	1.61	5.94	5.65	5.98	2.75	4.71
AGTCAAAGTTCACGACGAGGTAACGTAAAGCACG	7.08	6.16	3.15	3.94	0.875	5.45	7.81	7.17	4.47	6.41
CGCACTAGGTCACCAGGACAGTGAAGAGGTTGGA	3.84	2.51	0.256	1.9	-0.125	4.91	8.32	6.61	4.56	6.23
CGAACTAGGTCAAAGTACAGTGAAAGGCGACGTA	4.69	3.09	0.303	2.45	0.12	5.46	9.58	7.61	7.01	8.33
AGAACGAGGGCAATGAGTTCATAGCACGGGTGGC	1.78	2.26	1.48	1.11	-0.445	2.83	2.16	1.57	0.0417	0.912
CGTCAAAGTTCAACTAAGGTAACTTAAAGCACGC	7.38	6.11	4.42	4.16	1.95	5.47	5.21	5.69	2.4	4.39
CCTACTGGGCCATTCAGAGGACATTGATCATATG	-0.067	-0.34	0.339	-0.405	-0.12	0.0535	0.784	0.44	-0.132	-0.17
CAAGCTAGGTCAAGAGGTCAAAGTCCGCTTCCCG	7.28	6.35	6.45	5.81	1.58	6.2	6.82	6.77	4.04	6.31
CGTCCAAGGTCAATGCGAGGTCAGTGAAAGCATT	7.21	6.04	4.28	5.1	1.25	5.46	4.59	4.98	1.48	3.65
AGTCAAAATTCACTAGGTAACGTAAGATTCAGCT	0.492	0.568	0.177	0.0874	0.267	0.989	0.791	0.81	0.61	1.03
ATTTGTAGGTTATCGGGTCATTCAGTTTGCGCAT	3.62	4.05	3.03	3.67	2.31	4.47	6.03	5.66	2.93	5.14
CGAACTAGGTCACCAGGACAGTGGAGAGGTTGGA	4.02	2.46	0.169	1.58	-0.484	5.13	8.7	7.06	4.41	6.57
AGTCAAAGTTCATCTTGGTAACGTAAGATATGCT	6.87	5.48	5.97	4	2.25	4.58	6.07	6	3.31	5.53
CGAACTAGATCAAAGGACAGTGAAAGGCGACGTA	-0.658	-0.667	-0.396	-0.5	-0.637	1.77	3.32	4.89	2.76	4.58
CGTCCAAGGTCAATGCAAGGTCAGTGAAAGCATT	7.23	5.69	4.1	5.16	1.06	5.79	4.73	5.14	2.05	3.82
CCGACTGGGCCATTCAGAGGTCATTGATCATATG	2.92	4.38	6.59	3.54	-0.323	3.44	1.4	2.29	0.268	1.42
CGCCCAAGGTCAGCAGGTCAGTGAAAGCGACGTG	5.7	4.2	0.381	2.99	-0.0743	4.81	3.8	4.59	1.02	2.98
CCAACTAGGTCACCAGGACAGTGAAGAGGTTGGA	4.24	2.6	0.434	1.91	0.121	4.66	8.3	6.53	3.83	6.09
ATATGTAGATTAGGGTCATTCAGAAAGTAGGGAA	4.07	3.39	0.828	4.21	1.27	4.91	3.51	3.48	1.4	2.69
CGAACTAGGTCAAAGGACAGTTAAAGGCGACGTA	4.01	2.69	0.333	1.95	-0.158	5.58	10.5	8.8	7.97	9.57

Sequence	PBM binding z-score [1]	PBM binding z-score [2]	PBM binding z-score [3]	PBM binding z-score [4]	PBM binding z-score [5]	PBM binding z-score [6]	PBM binding z-score [7]	PBM binding z-score [8]	PBM binding z-score [9]	PBM binding z-score [10]
TAGCCAAGGTCAGATCGGGCCAGTATACGCTATA	5.26	3.12	-0.0844	2.55	0.145	3.85	1.88	2.35	0.514	1.53
CGAACTAGGTCACCAGGACAGTGTAGAGGTTGGA	4.04	2.35	-0.0613	1.77	-0.589	5.08	8.54	6.85	4.68	6.46
TAGCCTAGGTCATGGGCCAGTTTACCACGCGAAC	4.52	3.85	0.503	2.26	-0.093	4.37	3.6	3.88	0.612	2.88
CGAACTAGGTCACCAGGACAGCGAAGAGGTTGGA	3.93	2.11	-0.245	1.55	-0.88	4.91	8.61	6.98	4.85	6.78
CAAAGTAGGTCAAGAGGTCAAAGTCCGCTTCCCG	7.25	6.52	6.36	5.69	2.34	6.74	10.3	8.87	7.55	9.17
GCTGCTAGGTCAACTGAGGGTCAGCTAAAGCTCG	5.12	4.47	1.48	3.45	0.289	4.35	3.55	4.15	0.901	2.72
CGTCCAAGGTCAGCAGGTCACTGAAAGCGACGTG	6.56	4.66	0.808	3.7	0.0267	5.5	5.54	5.5	1.58	4.01
GATCCAGGGTCAGCTAGAGGCCAGAGTATGGAAA	4.42	2.62	-0.925	2.36	-1.4	4.38	3.24	3.15	0.349	1.66
GCATATAGGTAATTCAAGGTGAAAGTCCGATTGT	0.457	4.97	0.799	2.13	-0.412	1.9	0.967	1.51	0.0519	0.865
CGAACTATGTCACCAGGACAGTGAAGAGGTTGGA	0.32	0.0175	-0.0452	-0.257	-0.182	1.17	1.5	1.26	0.318	0.775
CGAACTAGGTCAATGGACAGTGAAAGGCGACGTA	3.01	1.85	-0.266	1.17	-0.604	4.39	6.92	6.17	3.76	5.61
TTACCAAGGTCAGCTGAGGTCGTTGATCCAACTC	6.04	5.5	2.43	4.31	0.419	4.83	3.85	4.1	1.27	2.92
CGAACTAGGTCAGAACAGGACATTGAAGGATGAT	1.42	1.55	0.178	0.649	-0.13	3.32	5.42	4.48	1.68	3.62
AATACAGGGACATCGTAGGCCAGAGTACGCACAG	-0.0851	-0.29	0.107	-0.465	0.118	-0.329	1.07	-0.124	0.0369	0.0571
ATCGAAAAGTCGAAGGTGAGTATACCCACCCGAA	0.0437	-0.18	-0.293	-0.264	-0.243	0.35	0.704	0.332	0.126	0.251
CAAACCAGGTCACGAAAGGTCAAAGTCGAATGAC	7.94	8.2	8.63	7.45	3.02	6.66	9.2	7.84	5.15	7.6
GCTGCTAGGTCATGTTGGTCAGCTAACGGGTACG	3.46	2.59	0.616	1.75	0.329	3.03	1.62	2.3	0.174	1.38
GCTGCAAGGTCAACTGATGGTCAGCTAAAGCTCG	7.53	5.93	0.917	4.54	1.33	5.97	4.81	5.67	1.77	3.97
ACTCGGAGGACAAAGGTCACAGCTACGCCAGTGA	5.25	5.76	3.07	4.75	0.774	5.97	9.11	7.86	6.87	8.74
GCTTACGGGTGAAAGGTTATAGCATGAATAGAAT	2.96	2.79	0.142	3	-0.294	5.7	9.88	8.08	7.78	8.71
CGTCCAAGGTCATAAGAGGTCAGTGAAGACAGAT	7.91	7.9	5.88	7.04	2.11	5.7	5.38	5.99	2.54	4.85
CGAACTAGGTCACAGGACAGTGAAAGGCGACGTA	4.05	2.67	-0.102	1.78	-0.469	5.21	8.8	7.37	4.65	7.31
CGAACTAGGTCAAATGACAGTGAAAGGCGACGTA	4.96	3.06	0.264	2.29	0.271	5.2	8.2	6.78	5.35	7.38
ATCGAAAGGTCGAAGGTGACTATACCCACCCGAA	4.54	3.72	0.344	3.07	0.925	4.92	5.16	5	2.71	4.38
